Data reported in PubChem BioAssay (NCATS).
Results filed as inconclusive are left out. The source made the active and inactive calls. Calls follow the shape of the dose curve; as a rule, active = well fitted curve in the direction sought with a large enough effect; inconclusive = small, poorly fitted or top-dose-only effect, or another doubt; inactive = no such curve, though single readings can be large; an effect the other way counts as inactive or inconclusive.

Key:
[1] = qHTS to identify inhibitors of the type 1 interferon - major histocompatibility complex class I in skeletal muscle: primary screen against the NCATS LOPAC collection (AID 1347405); settings: iHSKM muscle cells, IFN-b-induced MHC-I HiBiT luminescence, 24 h; series mostly up to 45.9 µM;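 also: human myoblasts with HiBiT tag on endogenous HLA-B stimulated by IFN-beta; lytic HiBiT luminescence reporting HLA-B protein level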
Summary of the method: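 First, engineered myoblasts carrying HLA-B-HiBiT were seeded in medium lacking dexamethasone with 4 ng/ml IFN-beta. After 1 hr, compounds were pinned in (top 46 uM final, 7 points). After 24 hrs at 37 C, luminescence was measured following 10 min lysis.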

[2] = qHTS to identify inhibitors of the type 1 interferon - major histocompatibility complex class I in skeletal muscle: primary screen against the NCATS Pharmaceutical Collection (AID 1347407); settings: human skeletal muscle cells, IFN-b-induced MHC-I HiBiT luminescence, 24 h; series mostly up to 45.9 µM;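 also: luminescence of HiBiT knocked into endogenous HLA-B as interferon-induced MHC class I level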
Summary of the method: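 Luminescence from HiBiT-tagged endogenous HLA-B*08:01 served as the read-out of IFN-beta-induced MHC class I in CRISPR-engineered C25cl48 myoblasts. Cells received 4 ng/ml IFN-beta plus compound (high final 46 uM, […]) for 24 h.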

[3] = qHTS for inhibitors of adenylyl cyclases using a fission yeast platform: a pilot screen against the NCATS LOPAC library (AID 1347410); settings: S. pombe CHP2027, fbp1-GFP fluorescence, 18 h, yeast expressing mammalian AC9 and human GNAS; series mostly up to 57.5 µM
Summary of the method: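 Fission yeast qHTS: CHP2027 cells (AC9-GNAS-PDE4D2, fbp1-GFP), 5x10^6 cells/mL working density, EMM + His/Lys/Ura; LOPAC at up to 57 µM final; 18 h dark, 30C; GFP by laser cytometry. DPI positive control, DMSO vehicle.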

[4] = target: Protein phosphatase 1D (Homo sapiens) (UniProt O15297); experiment: RapidFire Mass Spectrometry qHTS Assay for Modulators of WT P53-Induced Phosphatase 1 (WIP1) (AID 1347424); settings: WIP1 dephosphorylation of phosphopeptide, RapidFire MS; series mostly up to 63 µM
Summary of the method: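 RapidFire MS readout of dephosphorylated VEPPL-S-QETFS product, with 1 uM isotope-labelled peptide standard. Reaction: 10 nM WIP1, 2 uM phosphopeptide substrate, 5 min, room temperature, after 1 h compound preincubation; stopped with 0.5% formic acid.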

[5] = target: Protein phosphatase 1D (Homo sapiens) (UniProt O15297); experiment: Rhodamine-PBP qHTS Assay for Modulators of WT P53-Induced Phosphatase 1 (WIP1) (AID 1347425); settings: recombinant WIP1, Rhodamine-PBP phosphate fluorescence, real-time; series mostly up to 57.5 µM
Summary of the method: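 The read-out is the change in Rhodamine-PBP fluorescence (f1 - f0, ex 525/em 598 nm) as Pi is released, read each minute for 11 min. Final reaction: 5 nM WIP1, 10 uM phosphopeptide VEPPL-pS-QETFS, 10 uM Rh-PBP, 50 mM Tris-HCl pH 7.5, 30 mM MgCl2. Compound was preincubated with enzyme for 1 hour at room temperature.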

[6] = qHTS to identify inhibitors of the type 1 interferon - major histocompatibility complex class I in skeletal muscle: primary screen against the NCATS Mechanism Interrogation Plate v5.0 (MIPE) Libary (AID 1347411); settings: iHSKM cells + IFN-b, HiBiT-tagged MHC-I luminescence, 24 h; series mostly up to 45.8 µM; also: nearly all actives have a fitted effect of over 65% in size
Summary of the method: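 Seed engineered human myoblasts (HLA-B HiBit) in medium without dexamethasone containing 4 ng/ml IFN-beta; after 1 hr add compound titrations (top 46 uM final). Incubate 24 hrs at 37 C, lyse 10 min with HiBiT reagent, read luminescence.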

[7] = Vero-766 cells viability qHTS against the NCATS CANVASS Library: Counterscreen for Zika virus inhibition assay (AID 1347394); settings: Vero 766 viability, CellTiter-Glo luminescence, 72 h; series mostly up to 46.1 µM; also: nearly all actives have a fitted effect of over 60% in size
Summary of the method: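 Vero 766, no virus; 1000 cells/well; o/n attach; cpd 11-pt; 72 h, 37C, 5% CO2; CTG luminescence; cell-free media wells = 100% inhibition.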

[8] = qHTS for inhibitors of Wild type Zika virus screened against the NCATS CANVASS Library (AID 1347396); settings: Vero cells, Zika virus CPE, CellTiter-Glo, 72 h; series mostly up to 45.9 µM;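 also: ATP luminescence of surviving cells so rescue from viral cell killing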
Summary of the method: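 Luminescent CellTiter Glo read-out of virus-induced cytotoxicity, 72 h post-infection, in Vero 766 cells. Compounds were tested at 11 concentrations; uninfected, vehicle-treated wells defined 100% inhibition.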

[9] = Viability qHTS for inhibitors of the SERCaMP assay screened against the NCATS CANVASS Library (AID 1347400); settings: SH-SY5Y SERCaMP cells viability, CellTiter-Glo, 48 h; series mostly up to 92.2 µM; also: nearly all actives have a fitted effect of over 70% in size
Summary of the method: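 Seed SH-SY5Y-GLuc SERCaMP MJH297 cells at 1000 per well, incubate 4 h, add compounds across an 11-point range, incubate 48 h at 37C, then add CellTiter-Glo and read luminescence.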

[10] = Redox Reaction Profiling qHTS: Assay Interference Panel against the NCATS CANVASS Library (AID 1347401); settings: resazurin-DTT redox cycling, fluorescence, 15 min; series mostly up to 57.1 µM
Summary of the method: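 Fluorescence read-out (525 nm excitation, 598 nm emission) at time zero and after 15 min in the dark tracked resorufin formation. Mix: 5 uM resazurin, 200 uM DTT, HEPES pH 7.3 buffer with NaCl.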

Measured: Potency

Sequence of Protein phosphatase 1D (Homo sapiens) (O15297 whole entry, looked up): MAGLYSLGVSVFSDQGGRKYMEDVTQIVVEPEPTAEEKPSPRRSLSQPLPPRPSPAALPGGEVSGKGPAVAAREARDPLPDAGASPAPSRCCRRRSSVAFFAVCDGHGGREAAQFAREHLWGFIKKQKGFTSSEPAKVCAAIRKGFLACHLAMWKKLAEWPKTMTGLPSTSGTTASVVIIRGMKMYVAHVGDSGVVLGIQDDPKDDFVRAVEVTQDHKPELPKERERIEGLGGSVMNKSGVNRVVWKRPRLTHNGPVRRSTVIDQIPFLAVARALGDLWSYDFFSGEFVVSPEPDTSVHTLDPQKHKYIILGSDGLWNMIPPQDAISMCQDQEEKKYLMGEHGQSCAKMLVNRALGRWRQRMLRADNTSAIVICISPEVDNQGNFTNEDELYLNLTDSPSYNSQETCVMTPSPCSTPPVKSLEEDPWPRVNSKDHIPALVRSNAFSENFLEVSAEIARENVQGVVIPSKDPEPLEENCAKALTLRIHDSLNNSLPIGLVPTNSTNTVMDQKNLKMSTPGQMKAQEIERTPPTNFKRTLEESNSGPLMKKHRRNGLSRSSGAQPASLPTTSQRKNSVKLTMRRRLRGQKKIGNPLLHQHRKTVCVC

O=C(O)CCc1nc(-c2ccccc2)c(-c2ccccc2)o1
inactive: [1] | [2] | [3] | [4] | [5]

NCCS
inactive: [1] | [2] | [3] | [4] | [5]

Clc1ccc(Cn2c(CN3CCCC3)nc3ccccc32)cc1
inactive: [1] | [2] | [3] | [6] | [4] | [5]

CN(C)c1cc(NC(=O)CNC(C)(C)C)c(O)c2c1C[C@@H]1C[C@H]3[C@H](N(C)C)C(=O)C(C(N)=O)=C(O)[C@@]3(O)C(=O)C1=C2O
inactive: [2]

COc1cccc(-c2cc(=O)c3ccccc3o2)c1N
inactive: [1] | [3] | [6]

CCn1cc(C(=O)O)c(=O)c2ccc(C)nc21
inactive: [1] | [2] | [3] | [4] | [5]

COc1ccccc1N1CCN(CCCNc2cc(=O)n(C)c(=O)n2C)CC1
inactive: [1] | [2] | [3] | [4] | [5]

OC[C@@H](O)[C@H](O)[C@H](O)[C@@H](O)CO
inactive: [2] | [4] | [5]

C[N+](C)(C)CCCCCC[N+](C)(C)C
inactive: [1] | [2] | [3] | [4] | [5]

O=c1cc(-c2ccccc2)oc2cc(O)c(O)c(O)c12
inactive: [7] | [8] | [9] | [10]

COc1ccc(Cc2nccc3cc(OC)c(OC)cc23)cc1OC
inactive: [1] | [3]

Cc1cccc(C)c1OCC(C)N (centres undefined)
inactive: [1] | [2] | [3] | [4] | [5]

O=C1NCC2(CCN(CCc3ccccc3)CC2)O1
inactive: [1] | [2] | [3] | [4] | [5]
